# Where two headings read alike, the source gives them in different places.
# Key:
# AAK1 = test system: AAK1; parameters: species or system human, MV4-11 + K-562 + COLO205 + SK-N-BE2 + OVCAR-8; conditions: read-out: apparent Kd, n = 1
# CLK1 = test system: CLK1; parameters: species or system human, MV4-11 + K-562 + COLO205 + SK-N-BE2 + OVCAR-8; conditions: read-out: apparent Kd, n = 1
# CLK4 = test system: CLK4; parameters: species or system human, MV4-11 + K-562 + COLO205 + SK-N-BE2 + OVCAR-8; conditions: read-out: apparent Kd, n = 1
# CSNK2A1;CSNK2A3 = test system: CSNK2A1;CSNK2A3; parameters: species or system human, MV4-11 + K-562 + COLO205 + SK-N-BE2 + OVCAR-8; conditions: read-out: apparent Kd, n = 1
# CSNK2A2 = test system: CSNK2A2; parameters: species or system human, MV4-11 + K-562 + COLO205 + SK-N-BE2 + OVCAR-8; conditions: read-out: apparent Kd, n = 1
# GAK = test system: GAK; parameters: species or system human, MV4-11 + K-562 + COLO205 + SK-N-BE2 + OVCAR-8; conditions: read-out: apparent Kd, n = 1
# GSK3A = test system: GSK3A; parameters: species or system human, MV4-11 + K-562 + COLO205 + SK-N-BE2 + OVCAR-8; conditions: read-out: apparent Kd, n = 1
# GSK3B = test system: GSK3B; parameters: species or system human, MV4-11 + K-562 + COLO205 + SK-N-BE2 + OVCAR-8; conditions: read-out: apparent Kd, n = 1
# MELK = test system: MELK; parameters: species or system human, MV4-11 + K-562 + COLO205 + SK-N-BE2 + OVCAR-8; conditions: read-out: apparent Kd, n = 1
# NUAK1 = test system: NUAK1; parameters: species or system human, MV4-11 + K-562 + COLO205 + SK-N-BE2 + OVCAR-8; conditions: read-out: apparent Kd, n = 1
# PAK4 = test system: PAK4; parameters: species or system human, MV4-11 + K-562 + COLO205 + SK-N-BE2 + OVCAR-8; conditions: read-out: apparent Kd, n = 1
# PKN1 = test system: PKN1; parameters: species or system human, MV4-11 + K-562 + COLO205 + SK-N-BE2 + OVCAR-8; conditions: read-out: apparent Kd, n = 1
# PKN3 [1] = test system: PKN3; parameters: species or system human, MV4-11 + K-562 + COLO205 + SK-N-BE2 + OVCAR-8; conditions: read-out: apparent Kd, n = 1;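 for IC50: NanoBRET target engagement in HEK293T cells transiently expressing full-length PKN3 with C-terminal NanoLuc, displacement of fluorescent tracer K5 (500 nM), BRET read after 2 h equilibration at 37 °C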
# PRKAG1 = test system: PRKAG1; parameters: species or system human, MV4-11 + K-562 + COLO205 + SK-N-BE2 + OVCAR-8; conditions: read-out: apparent Kd, n = 1
# Q6ZSR9 = Q6ZSR9 (human, UniProt Q6ZSR9); parameters: species or system MV4-11 + K-562 + COLO205 + SK-N-BE2 + OVCAR-8; conditions: read-out: apparent Kd, n = 1
# Chain of Q6ZSR9 (Q6ZSR9 whole entry, looked up): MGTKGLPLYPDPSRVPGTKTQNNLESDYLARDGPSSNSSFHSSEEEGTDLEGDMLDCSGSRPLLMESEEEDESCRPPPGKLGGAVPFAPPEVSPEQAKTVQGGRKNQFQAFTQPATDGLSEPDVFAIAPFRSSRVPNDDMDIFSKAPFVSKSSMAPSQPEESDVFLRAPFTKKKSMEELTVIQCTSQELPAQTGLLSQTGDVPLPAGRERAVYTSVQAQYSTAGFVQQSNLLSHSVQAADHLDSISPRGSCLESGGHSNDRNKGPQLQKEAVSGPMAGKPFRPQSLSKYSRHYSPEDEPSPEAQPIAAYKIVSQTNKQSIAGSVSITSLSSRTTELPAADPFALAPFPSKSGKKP
# RET = test system: RET; parameters: species or system human, MV4-11 + K-562 + COLO205 + SK-N-BE2 + OVCAR-8; conditions: read-out: apparent Kd, n = 1
# SIK2 = test system: SIK2; parameters: species or system human, MV4-11 + K-562 + COLO205 + SK-N-BE2 + OVCAR-8; conditions: read-out: apparent Kd, n = 1
# BMP2K = test system: BMP2K; parameters: species or system human, MV4-11 + K-562 + COLO205 + SK-N-BE2 + OVCAR-8; conditions: read-out: apparent Kd, n = 1
# FLT4 = test system: FLT4; parameters: species or system human, MV4-11 + K-562 + COLO205 + SK-N-BE2 + OVCAR-8; conditions: read-out: apparent Kd, n = 1
# PKN3 [2] = conditions: hek293t cells
# [3] = compound concentrations:100 nM and 1000 nM (sheet 'Samples')
molecule,measurement,setting,value
CN(c1ccc(NC(=O)Nc2cccc(Cl)c2)cc1)c1ccnc(N)n1.Cl [GW830707A],potency estimated from few doses,"AAK1; compound concentrations: 100 nM and 1000 nM (sheet 'Samples'), CATDS: 1.09630092870236E-2",1150 nM
same,potency estimated from few doses,"CLK1; compound concentrations: 100 nM and 1000 nM (sheet 'Samples'), CATDS: 2.1787512742807501E-2",42 nM
same,potency estimated from few doses,"CLK4; compound concentrations: 100 nM and 1000 nM (sheet 'Samples'), CATDS: 1.6953828831644601E-2",90.4 nM
same,potency estimated from few doses,"CSNK2A1;CSNK2A3; compound concentrations: 100 nM and 1000 nM (sheet 'Samples'), CATDS: 1.0372533520716E-2",1990 nM
same,potency estimated from few doses,"CSNK2A2; compound concentrations: 100 nM and 1000 nM (sheet 'Samples'), CATDS: 1.04920498001006E-2",1760 nM
same,potency estimated from few doses,"GAK; compound concentrations: 100 nM and 1000 nM (sheet 'Samples'), CATDS: 2.5195285382478599E-2",29.6 nM
same,potency estimated from few doses,"GSK3A; compound concentrations: 100 nM and 1000 nM (sheet 'Samples'), CATDS: 2.1035735190854499E-2",46.1 nM
same,potency estimated from few doses,"GSK3B; compound concentrations: 100 nM and 1000 nM (sheet 'Samples'), CATDS: 1.8960420623414999E-2",62.2 nM
same,potency estimated from few doses,"MELK; compound concentrations: 100 nM and 1000 nM (sheet 'Samples'), CATDS: 1.02944782662895E-2",2160 nM
same,potency estimated from few doses,"NUAK1; compound concentrations: 100 nM and 1000 nM (sheet 'Samples'), CATDS: 1.06533204099584E-2",1510 nM
same,potency estimated from few doses,"PAK4; compound concentrations: 100 nM and 1000 nM (sheet 'Samples'), CATDS: 1.12669730748303E-2",911 nM
same,potency estimated from few doses,"PKN1; compound concentrations: 100 nM and 1000 nM (sheet 'Samples'), CATDS: 1.22442733693101E-2",482 nM
same,potency estimated from few doses,"PKN3 [1]; compound concentrations: 100 nM and 1000 nM (sheet 'Samples'), CATDS: 1.09744327233877E-2",1140 nM
same,potency estimated from few doses,"PRKAG1; compound concentrations: 100 nM and 1000 nM (sheet 'Samples'), CATDS: 2.2358938635015799E-2",39.4 nM
same,potency estimated from few doses,"Q6ZSR9; compound concentrations: 100 nM and 1000 nM (sheet 'Samples'), CATDS: 1.11912324380908E-2",964 nM
same,potency estimated from few doses,"RET; compound concentrations: 100 nM and 1000 nM (sheet 'Samples'), CATDS: 1.6938963358117499E-2",90.7 nM
same,potency estimated from few doses,"SIK2; compound concentrations: 100 nM and 1000 nM (sheet 'Samples'), CATDS: 1.7275561883006999E-2",84.5 nM
Cc1ccc(Nc2ccnc(Nc3ccc4c(c3)CS(=O)(=O)C4)n2)cc1O.Cl [GW579362A],potency estimated from few doses,"AAK1; compound concentrations: 100 nM and 1000 nM (sheet 'Samples'), CATDS: 3.1485270896706399E-2",1060 nM
same,potency estimated from few doses,"BMP2K; compound concentrations: 100 nM and 1000 nM (sheet 'Samples'), CATDS: 2.75119720973705E-2",1640 nM
same,potency estimated from few doses,"CSNK2A1;CSNK2A3; compound concentrations: 100 nM and 1000 nM (sheet 'Samples'), CATDS: 3.1042037667094801E-2",1100 nM
same,potency estimated from few doses,"CSNK2A2; compound concentrations: 100 nM and 1000 nM (sheet 'Samples'), CATDS: 3.7509924473465302E-2",666 nM
same,potency estimated from few doses,"FLT4; compound concentrations: 100 nM and 1000 nM (sheet 'Samples'), CATDS: 3.6167271282575603E-2",729 nM
same,potency estimated from few doses,"RET; compound concentrations: 100 nM and 1000 nM (sheet 'Samples'), CATDS: 5.0599670871917801E-2",349 nM
LY3009120,IC50,"PKN3 [2]; read-out: Average, SD, n = 4",513 nM
same,IC50,PKN3 [2]; read-out: Rep 1,538 nM
same,IC50,PKN3 [2]; read-out: Rep 2,1230 nM
same,IC50,PKN3 [2]; read-out: Rep 3,112 nM
same,IC50,PKN3 [2]; read-out: Rep 4,173 nM
Cc1cccc2c(-c3ccncn3)c(-c3ccc(F)cc3)nn12 [GW515532X],potency estimated from few doses,"PKN3 [1]; compound concentrations: 100 nM and 1000 nM (sheet 'Samples'), CATDS: 0.37134711180045199",663 nM
same,IC50,"PKN3 [2]; read-out: Average, SD, n = 3",26700 nM
same,IC50,PKN3 [2]; read-out: Rep 1,78800 nM
same,IC50,PKN3 [2]; read-out: Rep 2,922 nM
same,IC50,PKN3 [2]; read-out: Rep 4,257 nM
O=C1NC(=O)C(N2CCc3ccccc32)=C1c1ccccc1Cl [SB-373598],potency estimated from few doses,AAK1; [3],284 nM
same,potency estimated from few doses,BMP2K; [3],478 nM
same,potency estimated from few doses,CLK1; [3],275 nM
same,potency estimated from few doses,CLK4; [3],246 nM
same,potency estimated from few doses,CSNK2A1;CSNK2A3; [3],315 nM
same,potency estimated from few doses,CSNK2A2; [3],301 nM
same,potency estimated from few doses,FLT4; [3],478 nM
same,potency estimated from few doses,GAK; [3],167 nM
same,potency estimated from few doses,GSK3A; [3],104 nM
same,potency estimated from few doses,GSK3B; [3],177 nM
same,potency estimated from few doses,MELK; [3],1000 nM
same,potency estimated from few doses,NUAK1; [3],287 nM
same,potency estimated from few doses,PAK4; [3],298 nM
same,potency estimated from few doses,PKN1; [3],1180 nM
same,potency estimated from few doses,PKN3 [1]; [3],566 nM
same,potency estimated from few doses,PRKAG1; [3],215 nM
same,potency estimated from few doses,Q6ZSR9; [3],280 nM
same,potency estimated from few doses,RET; [3],239 nM
same,potency estimated from few doses,SIK2; [3],192 nM
